Compound activity (PubChem)
CFTR F508del cor – CFTR F508del correction in bronchial cells | AID 720511 | activity (quench increase), % at 7.58 µM | 350,000 tested, 0.36% active | CFBE cells, YFP halide quenching; stimulated with forskolin plus potentiator P3; % fluorescence drop versus neutral controls;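 active = mean added fluorescence quench of at least 8% versus neutral control, with both replicates also reaching 8%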;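 note: cells transiently co-express mutant CFTR-F508del with the halide-sensitive YFP; corrector assay measuring rescue of mutant channel to the surface after 24 h compound exposure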
NSD2 inh – NSD2 (human) methyltransferase inhibition. O96028. NSD2 peptide methylation, AlphaScreen, 120 min. inhibition, % at 12.5 µM. 310,000 tested, 0.54% active; in the data active = inhibition above about 50%
Env fusion inh – blocks HIV Env-driven cell-cell fusion; 360,000 tested, 1.1% active; HeLa-JRFL Env/CEM21 cell fusion, luciferase; inhibition, % at 12.3 µM; AID 651610;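 active = mean replicate inhibition score of at least 50 and every replicate individually at or above 50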;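 note: 0% = plate neutral controls and 100% = maraviroc near 300 nM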
ALR H2O2 inh – human ALR oxidase inhibition via reduced H2O2; P55789; purified ALR, DTT oxidation, H2O2 HRP-luminol luminescence; inhibition, % (test concentration not listed); 290,000 tested, 3.8% active; AID 485317;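 active = mean replicate inhibition above about 79%, with every replicate also reaching it, limit read from the data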
PglD DTNB – inhibitors of Campylobacter jejuni PglD acetyltransferase | inhibition, % at 12.5 µM | purified PglD enzyme, DTNB colorimetric CoA detection | AID 602405 | 360,000 tested, 0.098% active; in the data active = inhibition above about 16%, passing the limit was not always enough
CASP6 VEID inh – caspase-6 (human) enzyme inhibition | P55212 | 350,000 tested, 0.53% active | inhibition, % at 12.5 µM | purified caspase-6, Z-VEID-R110 cleavage fluorescence | AID 686996;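 active = mean inhibition across replicates at least about 35%, with every replicate also reaching that limit, limit read from the data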;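 note: 0% = median of neutral control wells and 100% = no fluorescence left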
* = called active by the depositor; [ ] = another dose, or the depositor's remark. Shown are actives, neighbours in structure and some others; about 4.1% of the full set was active somewhere.

Screening C=CCn1c(SCC(=O)Nc2nc3ccccc3s2)nc(O)c(CC)c1=O returned CFTR F508del cor 2, NSD2 inh 3, Env fusion inh 9, ALR H2O2 inh 99*, PglD DTNB 10 and CASP6 VEID inh -7.
Cc1ccc(/C=N/Nc2cccc(C(=O)O)c2)s1 was read as NSD2 inh 4, Env fusion inh 40, ALR H2O2 inh 98* and PglD DTNB 6.
Screening CC(=O)Nc1ccc(S(=O)(=O)N(C)c2ccccc2)cc1 returned NSD2 inh 3, Env fusion inh -60, ALR H2O2 inh 1 and PglD DTNB 7.
Screening COc1cc(/C=C2/SC(=S)N(CC(=O)O)C2=O)ccc1OC(=O)c1ccco1 returned CFTR F508del cor 2, NSD2 inh 9, Env fusion inh -1, ALR H2O2 inh 98*, PglD DTNB -5 and CASP6 VEID inh 11.
`C[C@H]1CN([C@@H](C)CO)C(=O)c2cccc(NC(=O)C3CCOCC3)c2O[C@H]1CN(C)C(=O)Nc1cccc2ccccc12` gave CFTR F508del cor 0, Env fusion inh -2[16.7 µM], PglD DTNB 2 and CASP6 VEID inh -3.
C[C@@H]1CN([C@@H](C)CO)C(=O)c2ccccc2-c2ccccc2CO[C@@H]1CN(C)Cc1cccc(O)c1 was read as CFTR F508del cor 1, Env fusion inh -5[16.7 µM], PglD DTNB 63 and CASP6 VEID inh -2.
For C[C@@H]1CN([C@H](C)CO)C(=O)c2cc(NC(=O)CCCCCC(=O)Nc3ccccc3N)ccc2O[C@@H](C)CCCCO[C@@H]1CN(C)C(=O)C1CCCCC1 the results were CFTR F508del cor -1, Env fusion inh -40[16.7 µM], PglD DTNB -6 and CASP6 VEID inh -2.
For COc1ccc(NC(=O)N2CCC3(CC2)CN(CC2CC2)[C@H](CO)c2c3c3ccc(OC)cc3n2C)cc1 the results were CFTR F508del cor 5.
`COc1ccc(NC(=O)CSc2cn[nH]n2)c(OC)c1` gave CFTR F508del cor 0, NSD2 inh -1, Env fusion inh 7, ALR H2O2 inh -7, PglD DTNB 2 and CASP6 VEID inh -3.
`CCC(c1nnnn1Cc1ccc2c(c1)OCO2)N1CCN(c2ccccc2)CC1` (stereo unspecified) gave Env fusion inh -41, ALR H2O2 inh 90* and PglD DTNB 5.
Screening CCCN(C)C[C@@H]1Oc2ncc(-c3cccc(C#N)c3)cc2C(=O)N([C@H](C)CO)C[C@H]1C returned CFTR F508del cor 1, Env fusion inh 11[16.7 µM], PglD DTNB 0 and CASP6 VEID inh 1.
`Nc1cccc(-c2nc3ccccc3s2)c1` gave NSD2 inh 3, Env fusion inh -375, ALR H2O2 inh 99* and PglD DTNB 4.
Screening O=C(Nc1cccc(-c2cn3ccsc3n2)c1)c1ccccc1 returned NSD2 inh 2, ALR H2O2 inh 91* and PglD DTNB 3.
Cc1ccc(S(=O)(=O)NNC(=O)c2ccc3ccccc3n2)cc1 was read as CFTR F508del cor 0, NSD2 inh 47, Env fusion inh 4, ALR H2O2 inh 88*, PglD DTNB 6 and CASP6 VEID inh 2.
Screening COc1ccc(-c2c(C)oc3cc(O)cc(O)c3c2=O)cc1OC returned CFTR F508del cor -2, Env fusion inh -16, PglD DTNB -5 and CASP6 VEID inh 4.
Cc1oc(-c2ccccc2F)nc1CS(=O)(=O)CC(=O)N1CCc2ccccc21 was read as CFTR F508del cor 3, Env fusion inh 22, ALR H2O2 inh 0, PglD DTNB -3 and CASP6 VEID inh 0.
For C[C@@H]1CN([C@@H](C)CO)C(=O)c2cccc(NC(=O)CCCCCC(=O)Nc3ccccc3N)c2O[C@H]1CN(C)CC1CCCCC1 the results were CFTR F508del cor 0 and CASP6 VEID inh 1.
O=C(CCN1C(=O)/C(=C/c2ccc(Cl)cc2)SC1=S)Nc1cccc(C(=O)O)c1 was read as CFTR F508del cor 0, NSD2 inh -4, Env fusion inh -12, ALR H2O2 inh -1, PglD DTNB 1 and CASP6 VEID inh 8.
`Cc1cc(C(=O)CSc2nc(N)cc(=O)[nH]2)ccc1F` gave CFTR F508del cor -2, NSD2 inh 1, Env fusion inh -10, ALR H2O2 inh 90*, PglD DTNB -3 and CASP6 VEID inh -4.
O=C(CSC1CN(C(c2ccccc2)c2ccccc2)C1)N/N=C/c1ccc(Cl)cc1Cl was read as CFTR F508del cor -1, NSD2 inh 1, Env fusion inh 65*, ALR H2O2 inh 1 and CASP6 VEID inh 1.
Screening CO[C@@H]1CN(C)C(=O)c2cc(NC(=O)c3cccc(Oc4ccccc4)c3)ccc2OC[C@H](C)NC[C@H]1C returned CFTR F508del cor -2.
For CCNS(=O)(=O)c1ccc(CCC(=O)Nc2cc(Cl)ccc2Oc2ccccc2)cc1 the results were NSD2 inh 2, Env fusion inh 107*, ALR H2O2 inh -1 and PglD DTNB 9.
For Cc1cc(=O)[nH]c(SCC(=O)Nc2ccc(F)c([N+](=O)[O-])c2)n1 the results were CFTR F508del cor 4, Env fusion inh -9, ALR H2O2 inh 98*, PglD DTNB -6 and CASP6 VEID inh 0.
OCCNc1nc(Nc2ccc(O)cc2)nc2ccccc12 was read as CFTR F508del cor -1, NSD2 inh 9, Env fusion inh -20, ALR H2O2 inh 99*, PglD DTNB -6 and CASP6 VEID inh 5.
Screening Cn1c(N)c(C(=O)Nc2c(Cl)cccc2Cl)sc1=S returned CFTR F508del cor 2, NSD2 inh -1, Env fusion inh -11, ALR H2O2 inh 99* and CASP6 VEID inh -1.
COc1ccc(NC(=O)N[C@H]2CC[C@@H](CCNC(=O)c3cc(Cl)cc(Cl)c3)O[C@@H]2CO)cc1 was read as CFTR F508del cor 3, Env fusion inh 30[16.7 µM], PglD DTNB -3 and CASP6 VEID inh -1.
For C/C=C/c1ccc([C@@H]2[C@@H](CO)N(S(C)(=O)=O)C23CN(C(=O)CC)C3)cc1 the results were CFTR F508del cor -2 and CASP6 VEID inh -2.
Screening Cc1ccc2c(c1)[C@H]1OCC[C@H]1[C@@H](c1ccncc1)N2 returned CFTR F508del cor 1, Env fusion inh -1, PglD DTNB -7 and CASP6 VEID inh -1.
Screening Cc1ccc(S(=O)(=O)Nc2ccc3c(c2)C(=O)N([C@H](C)CO)C[C@@H](C)[C@@H](CN(C)S(=O)(=O)c2ccc(C)cc2)O3)cc1 returned CFTR F508del cor -1, Env fusion inh -18[16.7 µM], PglD DTNB 6 and CASP6 VEID inh 0.
Screening Cc1cc(C(=O)CSc2cccc[n+]2[O-])c(C)n1-c1ccccc1 returned CFTR F508del cor -2, NSD2 inh 1, Env fusion inh 12, ALR H2O2 inh -15 and CASP6 VEID inh 0.
Screening CCn1cc(C(=O)O)c(=O)c2cc(F)c(N3CCN(C(=S)NC(=O)c4ccccc4Br)CC3)cc21 returned CFTR F508del cor 0, NSD2 inh 1, Env fusion inh 5, PglD DTNB 3 and CASP6 VEID inh 36*.
